The values below come from PubChem BioAssay.

Unmarked numbers belong to inactive results.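 The calls were made as follows: active = viability increase at or above a cutoff of the median across tested compounds plus 3 SD (cut at about 8.5% in these data, passing the limit was not always enough); inconclusive = some gains above the cutoff, reason not given; inactive = the rest.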

The experiment in a line: viability gain of MRP-1-high H69AR cells under doxorubicin, pilot screen, MRP-1 activator project, CellTiter-Glo, duplicate (AID 807).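 Also: compound pretreatment 18-22 h then 72 h combined with doxorubicin; 0% = doxorubicin alone and 100% = vehicle without doxorubicin.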 The settings on record: H69AR viability with doxorubicin, CellTiter-Glo luminescence; at 10 µM; active compounds read high. Background: In ATP-based viability assays light output follows the ATP content of the culture.
On to `Cc1cccc(Cn2c(SCCN3CCOCC3)nc3c2c(=O)n(C)c(=O)n3C)c1`, for which the viability increase is -2.36%. The value for `COc1cccc(C(c2sc3ncnn3c2O)N2CCN(C(=O)c3ccco3)CC2)c1` (configuration not stated) was 0.76%; that for `CCN1CCN(C(=O)C2CCN(Cc3nc(-c4ccc(Cl)cc4)oc3C)CC2)CC1` was -2.66%. The value for `CCOC(=O)CC1C(=O)NCCN1Cc1cccc(OC)c1` (configuration not stated) was 0.71%; that for `COc1cccc(-c2nc3cc(C)ccc3o2)c1` was -4.74%; that for `COCCSc1nc2c(c(=O)[nH]c(=O)n2C)n1CCC(C)C` was -1.88%. The value for `O=C(CCCN1C(=O)CSc2ncccc21)N1CCN(Cc2ccccc2)CC1` was -2.06%.

With `Cc1cc(C)n(C(=O)CCN2C(=O)c3ccccc3C2=O)n1`, the viability increase is 2%.

`CCCC(=O)c1ccc(N2CCCCCC2)c(F)c1`: the viability increase is 3.64%. The value for `O=C(Nc1c(C(=O)O)oc2ccc(Br)cc12)c1ccccc1` was -3.96%; that for `CCC(=O)Nc1sc2c(c1C(N)=O)CCN(C(C)=O)C2` was -0.72%. The value for `CS(=O)(=O)c1ccc(N)cc1` was -2.37%; that for `O=C1CC(c2cccnc2)c2cc3c(cc2N1)OCCO3` (configuration not stated) was -2.86%; that for `COCCNC(=O)Cn1ncc2ccsc2c1=O` was 0.35%. The value for `COc1cc(NC(=O)C2CCCN2S(=O)(=O)c2ccc3c(c2)CCC(=O)N3)cc(OC)c1` (configuration not stated) was -1.09%; that for `CC(C)n1c(SCc2ccccc2F)nc2c1c(=O)n(C)c(=O)n2C` was -1.77%. In the case of `CCOC(=O)c1c(C)oc2ccc(OC(=O)N3CCOCC3)cc12`, the viability increase is -1.36%.
